Shown are actives, neighbours in structure and some others; about 6.9% of the full set was active somewhere.
Beta cell apopt: inhibitors of cytokine-induced beta cell apoptosis, primary screen, luminescence; protection from apoptosis, % (no concentration beside the values); INS-1E cytokine-induced death, ATP luminescence, 48 h; percent of positive-control rescue, neutral wells zero; 300,000 tested, 0.8% active;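 active means Every replicate reaches about 75%, or at least half do and their mean reaches it too, limit read from the data; inconclusive means At least half of replicates reach the limit but their mean does not; inactive means Under half of replicates reach the limit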;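 further: 0% = cytokine-treated negative control wells and 100% = positive control rescue; higher means more ATP so stronger rescue from cytokine killing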
MPTP block: mitochondrial permeability transition pore inhibitors, primary screen, biochemical, isolated mouse mitochondria, absorbance | Ca2+ swelling absorbance, 30 min | inhibition, % at 10 µM | 360,000 tested, 1.4% active;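 active means inhibition of 50% or more, scaled per plate between neutral and stimulator controls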;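 further: 0% = DMSO wells given calcium and 100% = 1 mM EGTA wells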
CSC inhib: cancer stem cell viability inhibitors, primary screen, luminescence; inhibition, % at 7.5 µM; cancer stem cell-like cells viability; 300,000 tested, 1.1% active; in the data active means inhibition above about 75%; inconclusive means no clear call, values can overlap the other calls; tested in HMLE shEcad cells
NR3A LBD binder: binders of NR3A ligand-binding domain, primary screen, biophysical, differential scanning fluorimetry, uHTS; Tm shift relative to glycine control, % at 25 µM; 340,000 tested, 2.5% active; AID 1259313, 2017; Glutamate receptor ionotropic, NMDA 3A (GRIN3A) ligand-binding domain; NR3A LBD differential scanning fluorimetry, Tm shift; 0% = protein alone, 100% = glycine-bound protein;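 active means melting temperature shift of at least 10% of the positive control shift, at one fixed dose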
Mdm2 MdmX PPI: inhibitors of human Mdm2-MdmX association, primary screen, cell-based, luminescence, split luciferase, SaOS-2, uHTS. Protein Mdm4 (Homo sapiens) + E3 ubiquitin-protein ligase Mdm2 (Homo sapiens), …. inhibition, % at 8 µM. 330,000 tested, 3% active. SaOS-2 split-luciferase Mdm2/MdmX complementation;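 active means inhibition of at least 50% at 8 µM in the primary screen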
Target sequence (O15151 whole entry, looked up): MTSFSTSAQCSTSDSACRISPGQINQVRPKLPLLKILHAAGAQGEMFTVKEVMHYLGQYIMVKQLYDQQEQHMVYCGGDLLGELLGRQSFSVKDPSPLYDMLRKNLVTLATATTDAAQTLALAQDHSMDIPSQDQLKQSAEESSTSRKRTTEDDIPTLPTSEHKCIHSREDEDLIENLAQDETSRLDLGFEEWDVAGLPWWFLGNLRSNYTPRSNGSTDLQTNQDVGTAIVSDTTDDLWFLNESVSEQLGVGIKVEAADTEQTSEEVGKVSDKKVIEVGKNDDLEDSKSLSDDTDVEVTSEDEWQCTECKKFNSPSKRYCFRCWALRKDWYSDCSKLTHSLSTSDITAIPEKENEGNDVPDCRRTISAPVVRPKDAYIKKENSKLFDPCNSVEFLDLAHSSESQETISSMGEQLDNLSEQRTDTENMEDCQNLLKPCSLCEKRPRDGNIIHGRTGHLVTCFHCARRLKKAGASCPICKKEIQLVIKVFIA
Target sequence (Q00987 whole entry, looked up): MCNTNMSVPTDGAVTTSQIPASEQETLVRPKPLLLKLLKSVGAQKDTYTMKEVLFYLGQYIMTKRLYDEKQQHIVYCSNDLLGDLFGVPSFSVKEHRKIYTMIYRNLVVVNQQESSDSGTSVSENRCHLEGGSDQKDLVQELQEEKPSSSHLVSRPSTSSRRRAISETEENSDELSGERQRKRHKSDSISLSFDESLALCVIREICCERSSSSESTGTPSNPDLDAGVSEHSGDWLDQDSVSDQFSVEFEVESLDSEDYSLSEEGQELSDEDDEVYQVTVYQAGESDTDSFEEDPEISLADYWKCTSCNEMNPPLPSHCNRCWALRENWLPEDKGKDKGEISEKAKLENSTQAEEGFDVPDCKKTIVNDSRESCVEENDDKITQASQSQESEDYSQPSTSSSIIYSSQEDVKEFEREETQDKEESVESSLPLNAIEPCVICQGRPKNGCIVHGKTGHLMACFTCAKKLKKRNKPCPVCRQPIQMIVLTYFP
SKKanGAS inh: S. pyogenes SKKanGAS growth inhibitors in kanamycin, primary screen, streptokinase expression inhibitor project, SKKanGAS strain, BacTiter-Glo luminescence; 6 h; inhibition, % at 7.5 µM; 300,000 tested, 1.3% active; AID 1662, 2009;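 active means mean replicate score, as percent of positive control median, at least 50; inconclusive means mean below 50 but one replicate at or above 50; inactive means mean and every replicate below 50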;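 further: strain carries kanamycin resistance gene driven by streptokinase promoter and grows in 40 µg/ml kanamycin; loss of luminescence reflects streptokinase promoter inhibition or plain growth inhibition; 0% = median of DMSO wells and 100% = positive control at its reference dose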
Mdm2-MdmX conf: Mdm2-MdmX complex disruptors, retested hits, confirmation, luminescence, single concentration; shares compounds with Mdm2 MdmX PPI; Mdm2-MdmX binding, luminescent assay; inhibition, % at 8 µM; 10,000 tested, 55% active; AID 489028, 2010; in the data active means inhibition above about 40%
FLuc counter: full-length luciferase signal inhibition, confirmation, counter-screen for Mdm2/MdmX interaction inhibitor project, cell-based, single concentration, SaOS-2 | shares compounds with Mdm2 MdmX PPI | SaOS-2 full-length luciferase counterscreen, luminescence | inhibition, % at 8 µM | 6,200 tested, 77% active;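 active means mean inhibition at 8 µM reaching about 37%, which flags the compound as non-specific, limit read from the data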;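 further: p53-null SaOS-2 cells with luciferase driven by a doxycycline-inducible promoter; compound on cells about two nights before reading with doxycycline added after day one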
Numbers without * were called inactive; ? = inconclusive; . = no result shown.

SMILES	Beta cell apopt	MPTP block	CSC inhib	NR3A LBD binder	Mdm2 MdmX PPI	SKKanGAS inh	Mdm2-MdmX conf	FLuc counter
Cc1ccc2c(c1)N(C(=O)CCC(=O)NC1CCC(C)CC1)CCO2 (stereo not given)	-4.6	-1.1	11.5	0.3	13.4	-5.8	.	.
CCCCCCCCN1C(=O)[C@H](CC(=O)NCCCCc2ccccc2)C[C@@]2(C(=O)OC)CC(C)(C)CC=C12	.	1.1	.	.	.	.	.	.
CC(=O)c1ccc(Nc2cc(C)nc3c(C)cc(C)cc23)cc1	77.5*	1.0	-7.3	0.5	64.0*	7.2	61.2*	65.4*
Cc1ccc(S(=O)(=O)N2CCOCC2)cc1NC(=O)c1cc([N+](=O)[O-])ccc1N1CCOCC1	-0.3	-1.0	-4.9	2.5	17.1	-4.5	.	.
C[C@H](CO)N1C[C@H](C)[C@H](CN(C)S(=O)(=O)c2ccc(C#N)cc2)OCc2cnnn2CCCC1=O	.	-0.5	.	.	.	.	.	.
COc1ccc(-c2nc(NC(=O)C3CC(=O)N(c4ccc5c(c4)OCCO5)C3)sc2C)cc1 (stereo not given)	42.9	13.3	53.4	-33.1	66.1*	55.1*	57.9*	36.2*
Cc1nc(NC2=NCN(Cc3cccnc3)CN2)nc2ccccc12	.	3.8	.	3.6	.	.	.	.
CCCNC(=O)C1(C)CCCN(C(=O)c2ccccc2OC(F)(F)F)C1 (stereo not given)	.	-1.3	.	.	.	.	.	.
O=C(NCc1ccco1)c1cc(-c2ccccc2)nc2ccccc12	3.8	-3.4	-4.8	0.0	15.2	-13.6	.	.
CC(C)c1cccc(C(C)C)c1NC(=O)c1ccc(OCC(=O)NCc2ccccc2)cc1	-4.1	.	-6.7	.	75.5*	3.9	59.9*	56.5*
COc1ccc(Cl)cc1NC(=O)Nc1cccc([N+](=O)[O-])c1C	15.0	45.1	-3.0	8.0	53.1*	11.0	29.1	.
COc1ccc(Cc2nnc(SCc3ccc([N+](=O)[O-])cc3)o2)cc1	-18.2	-1.4	8.2	1.7	60.2*	-5.3	61.2*	28.9
CC1(C)Oc2ccc3ccc(=O)oc3c2/C(=C/Nc2ccc(O)cc2)C1=O	-14.8	2.4	-1.1	-5.0	55.4*	13.5	24.6	.
O=C(Nc1ccc2c(c1)CCC2)C1CCN(c2c3c(nc4ncnn24)CCC3)CC1	9.5	4.5	.	-0.7	42.5	4.2	.	.
Cc1ccc2c(c1)N(C(=O)CCC(=O)N1CCC(C(N)=O)CC1)CCO2	-6.1	0.5	45.2	-1.1	13.7	-3.0	.	.
CC1CC(N(C(=O)c2ccc(Cl)cc2)c2ccccc2)c2ccccc2N1C(=O)c1ccco1 (stereo not given)	16.5	0.8	21.5	-1.6	50.2*	9.2	30.7	.
CN(C)CCCn1c(=O)n(CCc2ccccc2)c(=O)c2c3c(sc21)CCCCC3	.	-7.5	3.5	-0.2	77.0*	7.0	32.0	.
COc1cccc(-c2csc(N3CCN(C(=S)Nc4ccccc4)CC3)n2)c1	-1.8	9.3	-6.3	3.8	3.4	14.8	.	.
CCC1C(=O)N=C(SCC(=O)Nc2nc3ccccc3s2)NC1=O (stereo not given)	-2.2	-1.9	-20.7	-0.2	71.8*	-5.0	17.5	.
C#CCOCCOCCOCCNc1nc(N2CCN(C(=O)Cn3cc(CC(C)O)nn3)CC2)nc(N2CCN(C(=O)[C@H]([C@@H](C)CC)n3cc(CCCCN)nn3)CC2)n1 (stereo not given in full)	.	0.3	.	-9.9	.	.	.	.
CCOC(=O)C1=NOC(CNC(=O)C2=NOC(CNC(=O)c3c(-c4ccccc4Cl)noc3C)C2)C1 (stereo not given)	-2.3	2.4	-8.8	-2.7	12.8	2.2	.	.
CN(C)C1=NC[C@H](Cc2ccccc2)N1CCCC1CCCC1	39.5	0.9	35.6	1.0	53.5*	.	27.8	68.1*
O=C(N/N=C(\Cc1ncc[nH]1)c1ccccc1)c1cccnc1	6.8	-1.6	99.8*	1.5	53.9*	.	63.5*	33.1
CCOC(=O)c1cc(C)n(CCc2ccccc2)c1C	6.9	-0.1	15.3	-4.1	-37.9	-1.1	.	.
Cc1cc(C)n(S(=O)(=O)/C=C/c2ccccc2)n1	-11.1	1.4	-13.8	-0.2	72.7*	3.8	89.3*	52.5*
SMILES	Beta cell apopt	MPTP block	CSC inhib	NR3A LBD binder	Mdm2 MdmX PPI	SKKanGAS inh	Mdm2-MdmX conf	FLuc counter
COc1ccc(O)c(/C=N/NC(=O)c2ccc(OCc3cccc(Br)c3)cc2)c1	93.2*	8.4	90.7*	27.4*	67.9*	10.6	69.2*	32.8
COc1ccc(N2CC(O)=C(c3nc(-c4ccc(Br)cc4)cs3)C2=N)cc1	-5.7	1.4	-10.4	-0.7	71.4*	11.2	54.0*	75.2*
COc1ccc(-c2nn(-c3ccccc3)cc2CO)cc1	2.9	0.4	-4.7	-39.3	16.8	-5.7	.	.
O=C(OCC(=O)N1CCN(c2ccccc2)CC1)c1ccccc1NCCO	0.1	-0.9	.	0.9	5.2	6.0	.	.
O=C(Nc1ccc(N2CCN(C(=O)c3cccs3)CC2)cc1)c1ccc([N+](=O)[O-])o1	-10.4	0.1	100.0*	.	72.0*	39.7	80.0*	38.6*
CCn1c(=O)n(CC)c2cc(N3CCCC3)c(NC(=O)c3cc(Br)ccc3OC)cc21	47.0	.	14.5	-15.6	75.2*	65.2*	20.3	.
Cc1ccc(C)c(N2CCN(C(=O)Cn3ncc4c([nH]c5ccc(C)cc54)c3=O)CC2)c1	0.9	-1.5	-9.9	5.0	52.1*	-1.7	-4.0	.
CC[C@]12c3[nH]c4ccccc4c3CCN1C(=O)C(CC(=O)NCCCn1ccnc1)C[C@@H]2C(=O)N1CCN(C(=O)c2ccco2)CC1 (stereo not given in full)	-1.2	-0.2	8.1	-1.5	12.5	.	.	.
O=C(c1cc(-c2cccc(O)c2)on1)N1CCN(C(c2ccccc2)c2ccccc2)CC1	80.8*	2.8	144.3*	-2.7	50.0	30.1	12.8	.
COc1ccc(C(=O)N2CCc3ccc(NC(=O)c4ccccn4)cc3C2)cc1F	.	-0.1	.	-6.8	-4.5	6.7	.	.

Screening results (PubChem BioAssay)
